# A selection: hits, their analogues and other compounds. The true share with any hit is near 7.9%.
# KB-3-1 tox = kills parental KB-3-1 adenocarcinoma cells; AID 1347075; 400,000 tested, 1.4% active; Potency, µM (top dose mostly 46.1 µM), most hits filed as cytotoxic; KB-3-1 viability, CellTiter-Glo ATP luminescence, 72 h; note: nearly all actives have a fitted effect of over 60% in size
#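 Viability of parental KB-3-1 cells, measured by CellTiter-Glo luminescence, followed a 72 h incubation at 37 °C with pinned compounds in phenol-red-free DMEM containing 10% FBS.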
# HT1080 IDH1KD tx = HT-1080 IDH1 knockdown cell toxicity (counter line) | HT-1080 IDH1 knockdown viability, ATP luminescence, 48 h | Potency, µM (highest dose often 46.1 µM), usual class: cytotoxic | 360,000 tested, 2% active | AID 686971
#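 After a 2 h attachment period, IDH1KD HT-1080 cells took pin-transferred compound for 48 h at 37 °C; ATP-based luminescence after 10 min room-temperature reagent incubation reported viability.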
# KB-V1 cytotox = KB-V1 MDR subline cytotoxicity | KB-V1 MDR cells viability, CellTiter-Glo, 72 h | Potency, µM (doses to about 46.1 µM), actives largely listed as cytotoxic | 400,000 tested, 3.4% active | AID 1347076; note: nearly all actives have a fitted effect of over 60% in size
#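 Cells of the MDR subline KB-V1 are plated, dosed with compound at multiple concentrations, and incubated 72 h at 37 degrees C; CellTiter-Glo is then added and luminescence read after 10 min.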
# SW480 rereplic = inducers of DNA re-replication in SW480 colon cancer cells; SW480 DNA re-replication, Hoechst DNA content imaging, 48 h; AID 624297; 340,000 tested, 1.8% active; Potency, µM (doses to about 46.1 µM), actives largely listed as activators; note: nearly all actives have a fitted effect of over 55% in size
#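 Cells (250 per well) received 23 nL compound or DMSO by pin tool and were kept 48 hr at 37 C, 5% CO2. Nuclei were then stained with Hoechst for 40 min and scanned for DNA content.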
# HT1080-NT tox = kills 2HG-producing HT-1080-NT fibrosarcoma cells; HT-1080-NT fibrosarcoma viability, CellTiter-Glo ATP luminescence, 48 h; 360,000 tested, 1.6% active; Potency, µM (series often up to 46.1 µM), actives largely listed as cytotoxic; AID 686970;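 note: NT is the 2HG producing partner of a matched IDH1 knockdown line; nearly all actives have a fitted effect of over 55% in size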
#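 Toxicity toward the 2HG-producing NT line was scored as %Activity, normalised to DMSO and no-cell wells, from CellTiter-Glo luminescence after 48 hours' treatment.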
# MCF10A rerep = induces DNA re-replication in MCF 10a normal breast cells. MCF 10A DNA re-replication, Hoechst nuclear intensity, 48 h. 350,000 tested, 2.9% active. Potency, µM (series often up to 46.1 µM), hits mostly activators; note: nearly all actives have a fitted effect of over 50% in size
# Numbers stand for hits; n = inactive; u = inconclusive; x = not tested or not shown; ! = not active in a repeat. Calls come from the whole dose curve; as a rule, active = well fitted curve in the direction sought with a large enough effect; inconclusive = small, poorly fitted or top-dose-only effect, or another doubt; inactive = no such curve, though single readings can be large; an effect the other way counts as inactive or inconclusive.
SMILES,KB-3-1 tox,HT1080 IDH1KD tx,KB-V1 cytotox,SW480 rereplic,HT1080-NT tox,MCF10A rerep
CCN1CCN(C(=S)c2ccc(Cl)c(Cl)c2)CC1,n,n,15µM,n,n,n
CC1(C)Cc2c(sc(NC(=O)c3ccco3)c2C#N)C(C)(C)N1,n,n,18µM,n,n,n
O=C(Nc1ccccc1C(=O)Nc1ccccn1)c1cccc([N+](=O)[O-])c1,n,n,n,n,n,3.7µM
CC(=O)N1c2c(cc(Br)cc2S(=O)(=O)NCc2cccnc2)CC1C (centres undefined),n,n,n,n,n,n
COc1ccc(CN2CC[C@H]3C=CC[C@@H](C(=O)NCc4cccnc4)[C@H]3C2=O)cc1OC,n,x,n,x,x,x
Cc1cc(Cl)cc(C)c1OCCCCn1ccnc1,n,u,u,n,n,n
Cc1nc2ccccc2c2c1CC(C(C)(Cl)Br)O2 (centres undefined),u,u,4.6µM,n,u,n
Nc1c(C(=O)Nc2ccccc2F)sc2nc(-c3cccnc3)ccc12,n,13µM,n,u,u,n
COc1ccc(CCNc2oc(Cc3cccc4ccccc34)nc2C#N)cc1OC,u,n,18µM,n,n,n
CCC(c1nnnn1-c1ccc2c(c1)OCCO2)N1CCc2ccccc2C1 (centres undefined),n,n,n,x,n,x
COc1ccc(C(=O)C2CCN(C(=O)c3ccc(OC)cc3)CC2)cc1,u,u,6.51µM,n,n,n
Clc1ccc(OCCOCCN2CCc3ccccc3C2)c(Cl)c1,n,23µM,n,n,23µM,u
COC(=O)c1cc2c(n1S(=O)(=O)c1ccc(C)cc1)C(=O)C(=O)c1[nH]cc(C(=O)OCc3ccccc3)c1-2,3.3µM,3.7µM,7.3µM,u,9.2µM,n
Cc1ccccc1OCCC(=O)N1CCN(S(=O)(=O)c2ccc(F)cc2)CC1,x,n,x,n,n,n
CCCCNC(=O)c1nc(C2CCN(S(=O)(=O)c3ccc(OC(F)(F)F)cc3)CC2)oc1-c1ccccc1,n,n,n,x,n,x
CCOC(=O)c1sc2ncn(CC(=O)Nc3ccc(F)cc3F)c(=O)c2c1C,n,x,n,x,x,x
O=C(NC1CCCC1)c1ccccc1-c1ccccc1,n,n,14.6µM,n,n,n
Cn1cnc2nc(Cl)nc(Cl)c21,3.3µM,u,3.7µM,1.3µM,u,7.3µM
CCOC(=O)CN1C(c2ccc(O)cc2)Nc2ccc(Br)cc2C1c1ccccc1 (centres undefined),u,u,u,u,16µM,18µM
CCc1cc(C(c2ccncc2)N2CCN(C)CC2)c(NC(=O)c2ccccc2)s1 (centres undefined),n,n,20.6µM,n,n,n
COc1ccc(OC)c2sc(N(Cc3cccnc3)C(=O)c3ccco3)nc12,n,x,n,x,x,x
CCCCCc1c(CC)ncn1CCc1ccccc1OC,16.4µM,u,u,x,25.9µM,x
COC(=O)C/C(O)=C(/N=Nc1cccc(C(F)(F)F)c1)C(=O)OC,n,n,n,u,n,5.8µM
CC(=O)NC1=NN(C(C)=O)C(C)(c2ccccn2)S1 (centres undefined),n,n,n,n,n,n
CCN1CCN(C(=O)c2cc(COc3ccc4ncccc4c3)on2)CC1,n,n,16µM,n,n,n
SMILES,KB-3-1 tox,HT1080 IDH1KD tx,KB-V1 cytotox,SW480 rereplic,HT1080-NT tox,MCF10A rerep
CC(=O)C1=C(C)N(Cc2ccco2)C(=O)C1(NC(=O)C1CCCCC1)C(F)(F)F (centres undefined),n,n,18.4µM,n,n,n
O=C(Nc1ccccc1Br)C1CCC(=O)N1Cc1ccccc1Cl (centres undefined),n,n,21µM,n,n,n
CCSc1nsc(NC(=O)Nc2ccc(F)cc2F)n1,u,n,15µM,n,u,u
O=C(c1ccc(F)cc1F)N1CCN(S(=O)(=O)c2ccc3c(c2)OCCO3)CC1,u,n,16µM,n,n,n
CCCCc1oc2ccccc2c1C(=O)c1cc(I)c(N(CC)CCOCC)c(I)c1,n,x,n,x,x,x
Cc1ccc(C(=O)c2oc3ccccc3c2NC(=O)c2cc(-c3ccccc3)on2)cc1,n,x,n,x,x,x
CCOc1ccc(NC(=O)CSc2nnnn2C2CCCC2)cc1,n,n,n,n,n,n

# Screens from PubChem.
